Data on 45 compounds can be found in PubChem BioAssay AID720709 (National Center for Advancing Translational Sciences (NCATS), 2013).

The whole screen tested about 360,000 compounds, of which about 520 (0.14%) were called active. Inconclusive results (about 3%) are left out. Only a selection was taken, and actives are over-represented in it overall. Unmarked numbers belong to inactive results. Calls follow the shape of the dose curve; as a rule, active = well fitted inhibition curve with a large enough effect; inconclusive = small, poorly fitted or top-dose-only effect; inactive = no such curve, though single readings can be large or run the other way.
Potency is read from the fitted curve at half-maximal effect.

Rap guanine nucleotide exchange factor 3 (Homo sapiens), sequence (O95398 whole entry, looked up): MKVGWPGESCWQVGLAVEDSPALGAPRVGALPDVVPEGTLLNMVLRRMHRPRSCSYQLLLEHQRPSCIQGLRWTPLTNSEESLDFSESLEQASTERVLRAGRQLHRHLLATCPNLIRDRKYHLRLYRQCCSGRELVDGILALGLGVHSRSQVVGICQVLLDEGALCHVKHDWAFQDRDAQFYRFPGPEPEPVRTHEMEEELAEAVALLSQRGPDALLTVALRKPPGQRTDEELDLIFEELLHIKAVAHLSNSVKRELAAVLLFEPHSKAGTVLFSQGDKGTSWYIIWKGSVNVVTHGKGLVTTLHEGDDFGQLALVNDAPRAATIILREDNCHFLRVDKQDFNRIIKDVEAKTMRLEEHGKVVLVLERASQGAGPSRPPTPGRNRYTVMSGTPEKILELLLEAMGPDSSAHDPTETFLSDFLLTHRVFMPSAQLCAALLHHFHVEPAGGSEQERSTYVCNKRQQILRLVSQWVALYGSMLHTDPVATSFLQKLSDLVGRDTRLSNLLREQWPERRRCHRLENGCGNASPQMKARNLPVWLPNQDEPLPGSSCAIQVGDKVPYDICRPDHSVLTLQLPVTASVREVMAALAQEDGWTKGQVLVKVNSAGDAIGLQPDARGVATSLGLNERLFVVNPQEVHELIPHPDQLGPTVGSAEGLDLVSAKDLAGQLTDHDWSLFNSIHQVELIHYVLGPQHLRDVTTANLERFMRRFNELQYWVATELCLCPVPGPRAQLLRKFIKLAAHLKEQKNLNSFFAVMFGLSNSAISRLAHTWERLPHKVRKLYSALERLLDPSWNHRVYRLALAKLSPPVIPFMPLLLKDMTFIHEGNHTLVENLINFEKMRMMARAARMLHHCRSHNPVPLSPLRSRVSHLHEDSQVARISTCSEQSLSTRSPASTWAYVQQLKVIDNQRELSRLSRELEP

The test has as its target Rap guanine nucleotide exchange factor 3 (Homo sapiens) (UniProt O95398). As to the kind of experiment: qHTS for Antagonist of cAMP-regulated guanine nucleotide exchange factor 3 (EPAC1): primary screen. Also: nearly all actives have a fitted effect of over 50% in size. As to conditions: EPAC1 GEF assay, Rap1b-BODIPY-GDP exchange fluorescence; series mostly up to 115 µM; activity change, negative = inhibition: at the top concentration. The source says: In multi-cellular eukaryotic organisms, the effects of cAMP are transduced by two ubiquitously-expressed intracellular cAMP receptors, the classic protein kinase A/cAMP-dependent protein kinase (PKA/cAPK) and the more recently discovered exchange protein directly activated by cAMP/cAMP-regulated guanine nucleotide exchange factor (EPAC/cAMP-GEF). Both PKA and EPAC are ubiquitously expressed in all tissues, and an increase in intracellular cAMP levels will lead to the activation of both PKA and EPAC. Therefore, careful dissections of the individual role and relative contribution of EPAC and PKA within the overall cAMP signaling in various model systems are critical for further elucidating the mechanism of cAMP signaling. To date no EPAC-specific antagonists and agonist, as well as isoform-specific agonists have been reported, and developing EPAC-specific pharmacological probes to determine the physiological functions that EPAC play in the overall cAMP-mediated signaling remains a major challenge within the research field. Furthermore, identified regulators of EPAC may lead to new mechanism-based therapeutic strategies specifically targeting the EPAC / cAMP-signaling components as EPAC has been implicated to play important roles in major human pathological conditions such as diabetes, heart disease, and cancer. This qHTS will be used to screen the Molecular Libraries Small Molecule Repository (MLSMR) as a concentration-titration series using the NCGC unique quantitative screening (qHTS) platform to find inhibitors for EPAC1. In addition, this assay will also be used as a counterscreen for the EPAC2 qHTS. This fluorescent based assay is developed and validated for EPAC1 that measures exchange using EPAC effector Rap1 complex with BODIPY-GDP, a GDP analog with a tethered fluorophores. Inhibitors are identified by monitoring the change in fluorescence signal as the exchanged free BODIPY-GDP has a reduced fluorescence compared to Rap1-bound BODIPY-GDP. Decrease in signal (inhibition) is the desired outcome for the EPAC1 antagonist while no activity in this assay is desired for the EPAC2 antagonist counterscreen. de Rooij, J., Zwartkruis, F. J., Verheijen, M. H., Cool, R. H., Nijman, S. M., Wittinghofer, A., and Bos, J.L. (1998) Nature 396, 474-477 [2] Kawasaki, H., Springett, G. M., Mochizuki, N., Toki, S., Nakaya, M., Matsuda, M., Housman, D. E., and Graybiel, A. M. (1998) Science 282, 2275-2279 NIH Chemical Genomics Center [NCGC] NIH Molecular Libraries Probe Centers Network [MLPCN] MLPCN Grant: NS066510 Assay Submitter (PI): Xiaodong Cheng, The University of Texas, Medical Branch
Briefly, three uL of reagents (100 nM EPAC1, 250 nM RAP1B-BODIPY-GDP, 50 uM GDP) were dispensed into a 1536-well Greiner black solid-bottom medium binding assay plate. Controls and test compounds (23 nL) were transferred to the plate via a Kalypsys pin tool equipped with a 1536-pin array. The plates were centrifuged at 1,000 rpm for 15 seconds followed by 5 minute incubation at room temperature. The assay plates were read at 5 minute intervals for 30 minutes in the ViewLux plate reader using 480nm excitation and 540nm emission filters. The results were normalized to the […] positive control ATA and DMSO.
For the compound `CCOc1ncccc1C(=O)NNC(=O)c1cccc(S(=O)(=O)Nc2ccccc2OC)c1`, the “activity change, negative = inhibition” value is 11.9%.

For `CC1(C)OC(=O)C2=C(C[C@@H](C3CCCC3)O[C@@H]2c2ccc(Cl)cc2)O1`, the “activity change, negative = inhibition” value was -10.6%.

`CCCCN1C(=O)C(CC(=O)NCc2cccs2)CC(C(=O)N2CCCCCC2)=C1C` (stereo not given): the “activity change, negative = inhibition” value is 3.73%.

As to `Cc1cccc(C)c1NC(=O)C(c1cccc(F)c1)N1CCN(C)CC1` (stereo not given), the “activity change, negative = inhibition” value is 6.48%.

On to `N#Cc1ccc(-c2nc3c(Cl)cc(C(F)(F)F)cn3c2Cc2ccccc2C(F)(F)F)cc1`, for which the “activity change, negative = inhibition” value is -5.26%.

Regarding `O=S1(=O)CC(N2CCN(CCO)CC2)CN1Cc1cn(Cc2cccc(Cl)c2)nn1` (stereo not given), the “activity change, negative = inhibition” value was -1.43%.

For `Cc1ccc(S(=O)(=O)N2CC3C(=O)C[C@@H](c4ccccc4Cl)N(S(=O)(=O)c4ccc(C)cc4)C3CC2c2ccccc2)cc1` (stereo not given in full), the “activity change, negative = inhibition” value is 0.258%.

As to `CCOc1ccc(C(=O)Nc2ccc(S(=O)(=O)Nc3cc(C)on3)cc2)cc1`, the “activity change, negative = inhibition” value was -4.54%.

Consider `CCOC(=O)N1CCN(C(=O)C[C@@H]2C[C@@]3(C(=O)OC)CC(C)(C)CC=C3N(Cc3ccco3)C2=O)CC1`, for which the “activity change, negative = inhibition” value is 12.7%.

For `CCCCc1c(-c2ccc(Br)cc2)ncn1CCc1ccccc1OC`, the “activity change, negative = inhibition” value was -8.85%.

For the compound `COc1cccc(-c2nc3nc(C)cc(C)n3c2NC2CCCCC2)c1`, the “activity change, negative = inhibition” value is -3.19%.

Consider `CCC(C(=O)NCc1ccccc1)n1c(Cc2cc(F)cc(F)c2)nc2ccccc21` (stereo not given), for which the “activity change, negative = inhibition” value is -11.9%.

As to `O=C1Nc2ccccc2-n2nnnc2C1N1CCN(c2cccc(C(F)(F)F)n2)CC1` (stereo not given), the “activity change, negative = inhibition” value was -11.1%.

In the case of `COc1ccc(C(=O)C(OP(=O)(OC)OC)c2ccccc2OC)cc1` (stereo not given), the “activity change, negative = inhibition” value was -3.79%.

For `CC(=O)CSc1nc(CCc2ccccc2)c(C#N)c(=O)[nH]1`, the “activity change, negative = inhibition” value is -14.8%.

Take `CCCCNC(=O)C[C@@H]1C[C@@]2(C(=O)OCC)CCC=C2N(Cc2cccc3ccccc23)C1=O`: the “activity change, negative = inhibition” value was 5.54%.

With `CCOC(=O)N1C(=O)C[C@](Sc2ccc(C)cc2)(C(=O)OC)[C@H]1c1ccccc1`, the “activity change, negative = inhibition” value was -13.4%.

In the case of `COC(=O)C[C@@H]1C=C[C@@H](NS(=O)(=O)c2cccc(OC)c2)[C@@H](CO)O1`, the “activity change, negative = inhibition” value is -27.2%.

With `COC(=O)c1ccc2nc(-c3ccc(C)cc3)c(Cc3ccc(OC)cc3C)n2c1`, the “activity change, negative = inhibition” value was -20.7%.

Turning to `CCOC(=O)[C@]12CCCC=C1N(CCC1=CCCCC1)C(=O)[C@H](CC(=O)N1CCSCC1)C2`, the “activity change, negative = inhibition” value is -11.1%.

For the compound `CC(C)(C)C1CCC(=O)N2CCC[C@]2(c2ccccc2)C1` (stereo not given in full), the “activity change, negative = inhibition” value was -18.9%.

For `COC(=O)c1ccc2c(c1)S(=O)(=O)NC2C` (stereo not given), the “activity change, negative = inhibition” value was 1.42%.

As to `CCC(=O)N1Cc2cc(C(=O)NCc3cccc(F)c3)nc(-c3cccc(C4=CCCC4)c3)c2[C@H]1CCO`, the “activity change, negative = inhibition” value was -8.22%.

On to `CCc1nnc(NS(=O)(=O)c2ccc(NC(=O)c3cccc(OC(F)(F)C(F)F)c3)cc2)s1`, for which the “activity change, negative = inhibition” value is 6.32%.

Turning to `Nc1nc2ncccn2c1-c1ccccc1`, the “activity change, negative = inhibition” value is -20.8%.

With `CCCCOCCCNC(=O)C[C@@H]1C[C@@]2(C(=O)OC)CCCCC=C2N(CCC2=CCCCC2)C1=O`, the “activity change, negative = inhibition” value is -20.6%.

In the case of `O=S1(=O)CC(N2CCN(CCO)CC2)CN1Cc1cn(Cc2ccc(Cl)cc2)nn1` (stereo not given), the “activity change, negative = inhibition” value was -10.3%.

With `CCC(c1nc2ccccc2[nH]1)n1c(=O)c(-c2cccs2)nc2ccccc21` (stereo not given), the “activity change, negative = inhibition” value was 12.6%.

On to `CCc1nnc(NS(=O)(=O)c2ccc(NC(=S)NC(=O)/C=C/c3cccs3)cc2)s1`, for which the Potency was 35.5 µM (active).

As to `COC(=O)[C@@]12C[C@@H](CC(=O)N3CCC(c4ccccc4)CC3)C(=O)N(Cc3ccccc3)C1=CCC(C)(C)C2`, the “activity change, negative = inhibition” value was 6.68%.

As for `CCOC(=O)c1ccc(-c2ccc3ncnc(N(C)Cc4sccc4C)c3c2)o1`, the “activity change, negative = inhibition” value was -20.6%.

Regarding `O=C1NC[C@H](CCCCN2C[C@H](Cc3ccc(O)cc3)N(CCc3ccccc3)C(=O)C2=O)N(CCc2ccccc2)C1=O`, the “activity change, negative = inhibition” value is -12.9%.

For `COC(=O)[C@]12CCCCC=C1N(Cc1ccc3c(c1)OCO3)C(=O)[C@H](CC(=O)NCc1cccs1)C2`, the “activity change, negative = inhibition” value was 8.77%.

As to `N#Cc1ccc(C(C(=O)NCc2ccccc2)n2c(=O)c(-c3ccco3)nc3ccccc32)cc1` (stereo not given), the “activity change, negative = inhibition” value is -6.44%.

With `O=C(Nc1ccc(S(=O)(=O)Nc2nccs2)cc1)c1cc(-c2ccncc2)nc2ccccc12`, the Potency is 79.4 µM (active).

For the compound `CC(=O)OCC(C)n1c(=O)c2ccccc2n1C(C)=O` (stereo not given), the “activity change, negative = inhibition” value is 14.3%.

`COC(=O)C1(C(=O)OC)C[C@H](c2ccccc2)N(Cc2ccccc2OC)[C@@H]1c1ccccc1`: the “activity change, negative = inhibition” value is -3.05%.

Consider `Cc1cccc(C)c1NC(=O)C(c1ccc(C(F)(F)F)cc1)n1c(=O)c(-c2ccco2)nc2ccccc21` (stereo not given), for which the “activity change, negative = inhibition” value is -14.7%.

With `Cc1ccc(Cc2c(-c3ccc(Cl)cc3)nc3c4ccccc4ccn23)cc1`, the “activity change, negative = inhibition” value was 10.1% [at 57.5 µM].

As to `O=c1[nH][nH]c2c1[C@H](c1ccc(Cl)cc1)O[C@H](CCc1ccccc1)C2`, the “activity change, negative = inhibition” value was -17.2%.

On to `COc1ccc(N2c3ccccc3CN(Cc3ccccc3)[C@@H](C)[C@H]2Cc2ccc(-c3ccccc3)cc2)cc1`, for which the “activity change, negative = inhibition” value is 18.8%.

Turning to `COc1ccc2c(C)c(CCC(=O)NC3CC3)c(=O)oc2c1C`, the “activity change, negative = inhibition” value was -3.71%.

Take `Cc1c(C(=O)OCC(=O)N2CCCC2=O)oc2ccccc12`: the Potency was 79.4 µM (active).

On to `CCN(CC)CCN(C)C(c1ccnc2ccccc12)c1nnnn1-c1ccc2c(c1)OCCO2` (stereo not given), for which the “activity change, negative = inhibition” value is -3.49%.

In the case of `CC(=O)N1Cc2cc(C(=O)NCc3cccc(F)c3)nc(-c3cccc(C4=CCCC4)c3)c2[C@H]1CCO`, the “activity change, negative = inhibition” value is -4.59%.
